About 83,000 compounds went through this panel and 20% of them were active in at least one assay; those are over-represented in the sample as a whole.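 Results are percent growth after 48 hours of single-concentration exposure. 100 means growth as in untreated cells, lower positive values show inhibition; negative values down to -100 show cell death.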 A number with no mark means an inactive call. Active and inactive are the calls of the source. Rule for the calls: active = growth percent below 10; inactive = the rest.

For the test, the system named is SK-MEL-5 melanoma. Nature of the test: NCI-60 one-dose screen, 48 h (100 = growth as untreated, 0 = no growth, -100 = all killed). The note with it: 10 µM unless noted.
Take `COCCOc1ccc2ncc(C#Cc3cncc(C(=O)Nc4ccc(CN5CCN(C)CC5)c(C(F)(F)F)c4)c3)n2n1`: the growth is 67.4%.

Regarding `CCOC(=O)c1c(N)c(C#N)cn1Cc1ccc(Cl)cc1Cl`, the growth was 78%.

As to `Cc1ccc(Nc2nc(SC(C)C)nc(-c3ccccc3)c2C#N)cc1`, the growth is 83.5%.

As for `O=C(CSc1nc2ccccc2c(=O)n1-c1ccc(Cl)c(Cl)c1)Nc1ccc(S(=O)(=O)Nc2ccc(Cl)nn2)cc1`, the growth was 100%.

As for `N#Cc1cnc2ccc(-c3cnc4n[nH]nc4c3)cc2c1N1CCc2cc(F)c(Cl)cc21`, the growth is -45% (active).

For the molecule `CNC(=O)Nc1ccc(Nc2cc(-c3ccc(-n4cccn4)cc3)[nH]n2)c(C)c1`, the growth was 97.7%.

In the case of `CN1CCN(Cc2ccc(NC(=O)c3cncc(C#Cc4cnc5ccc(N)nn45)c3)cc2C(F)(F)F)CC1`, the growth was 60.8%.

As for `Cc1cc(=O)oc2cc(OCCCOc3ccc(/C=C/C(=O)Nc4ccc(Br)cc4)cc3)ccc12`, the growth is 85%.

Turning to `C/C(CC1(O)C(=O)Nc2ccccc21)=N\O` (stereo unspecified), the growth is 99.9%.

As for `Cc1ccc2c(n1)C(=O)C(Cl)=C(Nc1ccccc1C(=O)OC(C)(C)C)C2=O`, the growth was 45.3%.

For the molecule `COc1ccc(/C=N\NC(=O)c2cnn(CC(O)c3ccccc3)c2N)cc1OCc1ccc(Cl)cc1` (stereo unspecified), the growth is 92.2%.

In the case of `NC(N)=NS(=O)(=O)c1ccc(N=Nc2c(N)nn(-c3ccc([N+](=O)[O-])cc3[N+](=O)[O-])c2N)cc1`, the growth was 99%.

For the molecule `COc1ccccc1Cn1cc(C#N)c(N)c1C(=O)c1ccc(Br)cc1`, the growth is 96.7%.

As to `CC(=C(c1ccc(OCCN2CCCC2)cc1)c1ccc(OCCN2CCCC2)cc1)c1ccc(Cl)cc1`, the growth was -94.9% (active).

Take `CCN(CC)CCOc1ccc(C(=C(C)Cc2ccc(OC)cc2)c2ccc(OCCN(CC)CC)cc2)cc1`: the growth is 31.1%.

Regarding `Fc1ccc(-c2cn3c(-c4c[nH]c5ccc(Br)cc45)csc3n2)cc1`, the growth is 95.2%.

As to `CC1=C(C)C(=O)C(Nc2cccc(C(=O)OC(C)(C)C)c2)=CC1=O`, the growth was 31.3%.

Take `CSc1ccc(/C(=N/N=C(N)N)c2ccc(Cl)cc2)cc1`: the growth was -0.967% (active).

Take `O=C(/C=C/Nc1ccc(S(=O)(=O)Nc2ncccn2)cc1)c1ccc(N=Cc2c(O)[nH]c3ccccc23)cc1`: the growth is 98.1%.

Regarding `N#Cc1c(-c2cccs2)cc(-c2cnccn2)nc1SCC(=O)N/N=C/c1cccs1`, the growth was 20.5%.

On to `O=S(=O)(NCCCNc1nccc(-c2[nH]c(-c3ccccc3)nc2-c2ccc(F)c(O)c2)n1)c1ccccc1`, for which the growth is 59.9%.

With `CC1(C)CC[C@]2(C(=O)NCCCCCCN(CCCN)CCCN)CC[C@]3(C)C(=CC[C@@H]4[C@@]5(C)CC[C@H](O)C(C)(C)[C@@H]5CC[C@]43C)[C@@H]2C1`, the growth is 101%.

On to `CCOC(=O)c1c(NCC(=O)Nc2cccc([N+](=O)[O-])c2)sc(C(C)=O)c1C`, for which the growth is -82.9% (active).

For `O=c1oc2ccc(-c3ccc(F)cc3F)cc2c(=O)n1-c1ccc(Br)cc1F`, the growth was 15%.

For `Cc1ccc2c(n1)C(=O)C(Cl)=C(Nc1cccc(C(=O)OC(C)(C)C)c1)C2=O`, the growth was 88.1%.

As to `C/C(=C(\c1ccc(O)cc1)c1ccc(OCCN2CCCCCC2)cc1)c1ccc(Cl)cc1`, the growth is -96% (active).

On to `CC1=C(C)C(=O)C(Nc2cccc(C(F)(F)F)c2)=C(Br)C1=O`, for which the growth is 81.3%.

For the molecule `CC(C)C(/C=C/c1[nH]ncc1-c1cc(Cl)ccc1O)N1CCOCC1` (stereo unspecified), the growth was 95%.

As for `Fc1cccc(Cl)c1/C=N/Nc1nc(N/N=C/c2c(F)cccc2Cl)nc(N2CCCCC2)n1`, the growth is -59.1% (active).

`COc1ccc(C2C(C#N)=C(/N=C/c3ccc(Cl)cc3)Oc3c2sc2c(C)cccc32)cc1` (stereo unspecified): the growth is 27.8%.

For `O=C(CCCCCCNC(=O)C(O)(O)C(F)(F)F)Nc1ccc(Cl)cc1`, the growth was -28% (active).

As to `O=C1C(SCc2ccccc2)=C(Cl)CN1c1ccc(Cl)cc1`, the growth is 99.3%.

For the molecule `Cc1ccc(-c2nc(SCC(=O)c3ccccc3)nc(Nc3ccc(S(N)(=O)=O)cc3)c2C#N)cc1`, the growth was 75.5%.

For the molecule `O=C1C(N2CCN(c3ccccc3)CC2)=C(Cl)C(=O)c2ncccc21`, the growth was 95.1%.

Take `C#Cc1nc(C(=O)NCCCCCCC(=O)NO)cs1`: the growth was -55.9% (active).

As to `C[C@H](Nc1ncnc2ccc(-c3cnc(Cl)c(NS(C)(=O)=O)c3)cc12)c1ccccc1`, the growth was -92.7% (active).

The record behind these values is PubChem BioAssay (NCI).
